Screens (PubChem)
FLuc counter: qHTS profiling assay for firefly luciferase inhibitor/activator using purifed enzyme and Km concentrations of substrates (counterscreen for miR-21 project); 6.9% of 360,000 active; purified FLuc, Km substrates, luminescence inhibition; Potency, µM (series often up to 57.5 µM), actives largely listed as inhibitors; Luciferin 4-monooxygenase (Photinus pyralis), P08659; AID 588342, 2011; also: nearly all actives have a fitted effect of over 55% in size
Target sequence (P08659 whole entry, looked up): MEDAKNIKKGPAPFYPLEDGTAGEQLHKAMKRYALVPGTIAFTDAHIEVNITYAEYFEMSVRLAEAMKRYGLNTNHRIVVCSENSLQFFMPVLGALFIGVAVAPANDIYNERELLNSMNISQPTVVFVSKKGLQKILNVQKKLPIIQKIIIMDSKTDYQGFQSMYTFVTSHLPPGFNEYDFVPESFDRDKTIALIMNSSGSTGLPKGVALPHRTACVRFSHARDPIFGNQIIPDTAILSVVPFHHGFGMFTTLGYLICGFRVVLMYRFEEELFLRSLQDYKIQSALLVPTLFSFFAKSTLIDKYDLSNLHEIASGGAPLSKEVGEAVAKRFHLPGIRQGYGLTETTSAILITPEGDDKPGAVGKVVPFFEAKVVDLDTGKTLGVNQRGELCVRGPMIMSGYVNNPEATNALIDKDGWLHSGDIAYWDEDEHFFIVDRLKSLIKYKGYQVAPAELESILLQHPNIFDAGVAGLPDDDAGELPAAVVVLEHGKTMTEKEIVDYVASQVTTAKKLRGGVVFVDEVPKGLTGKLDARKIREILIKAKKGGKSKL
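Biochemical qHTS of compounds, final roughly 60 µM downward over six points, against 10 nM purified firefly luciferase using Km concentrations of substrates (10 uM D-luciferin, 10 uM ATP) in Tris acetate pH 7.5 buffer; luminescence output.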
NPC1 prom act: qHTS Assay for NPC1 Promoter Activators. AID 485313, 2010. Huh7 NPC1 promoter luciferase reporter, 24 h. 2.4% of 320,000 active. Potency, µM (series often up to 9.22 µM), actives largely listed as activators; also: nearly all actives have a fitted effect of over 60% in size
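Stable NPC1-promoter luciferase Huh7 line; cpd (DMSO) 24 h, 37 °C, 5% CO2; Amplite luciferase reagent 10 min RT; luminescence readout. qHTS format.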
SMN2 splice up: qHTS Assay for Enhancers of SMN2 Splice Variant Expression; 2.8% of 210,000 active; Potency, µM (highest dose often 46.1 µM), actives largely listed as activators; HEK293 SMN2-luciferase splicing reporter, luminescence, 30-36 h; AID 1458, 2008; also: nearly all actives have a fitted effect of over 55% in size
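HEK293 cells carry an SMN2 minigene-luciferase reporter in which exon 7 inclusion puts luciferase in frame. Cells were seeded at 2000 cells/well, attached for 10-12 hours, then exposed to compounds for 30-36 hours at 37C before ONE-Glo luminescence.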
ELG1 genotoxic: qHTS screen for small molecules that induce genotoxicity in human embryonic kidney (HEK293T) cells expressing luciferase-tagged ELG1; HEK293T ELG1-luciferase reporter, luminescence, 16 h; AID 504466, 2011; 1.3% of 330,000 active; Potency, µM (top dose mostly 46 µM), usual class: activators; also: nearly all actives have a fitted effect of over 60% in size
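16 hr compound incubation (37 °C, 5% CO2) of HEK293T cells carrying luciferase-tagged ELG1; luciferase then measured by ONE-Glo luminescence after 30 min at RT.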
p53 reactivation: qHTS assay for re-activators of p53 using a Luc reporter. H1299 p53-A138V BP100-luciferase reporter, luminescence, 24 h. Potency, µM (series often up to 92.2 µM), most hits filed as activators. 0.063% of 320,000 active. AID 504706, 2011; also: nearly all actives have a fitted effect of over 45% in size
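p53-null H1299 cells stably carrying temperature-sensitive p53-A138V and a BP100-luciferase reporter were pinned with compounds (4-point, 1:5 series) and held 24 hrs at 37 deg C. Luminescence was read 10 min after detection reagent.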
Rab9 prom act: qHTS Assay for Rab9 Promoter Activators; 2.8% of 320,000 active; Huh7 Rab9 promoter-luciferase reporter, luminescence, 24 h; AID 485297, 2010; Potency, µM (doses to about 9.22 µM), actives largely listed as activators; also: nearly all actives have a fitted effect of over 60% in size
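Rab9 promoter-driven luciferase in stably transfected Huh7 cells; 1500 cells/well rested 2 h, exposed to compound in DMSO for 24 h at 37 °C, 5% CO2. Luminescence read 10 min after adding luciferase reagent at ambient temperature.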
A number is an active result; . = inactive; ? = inconclusive; / = not tested or not shown; [ ] = remark or other dose. An excerpt weighted towards active compounds, which were near 7.3% of everything screened. Calls follow the shape of the dose curve; as a rule, active = well fitted curve in the direction sought with a large enough effect; inconclusive = small, poorly fitted or top-dose-only effect, or another doubt; inactive = no such curve, though single readings can be large; an effect the other way counts as inactive or inconclusive.

SMILES	FLuc counter	NPC1 prom act	SMN2 splice up	ELG1 genotoxic	p53 reactivation	Rab9 prom act
CN1CCN(c2oc(/C=C/c3ccc(F)cc3)nc2C#N)CC1	.	/	.	/	/	/
Nc1ccc(-c2nc3ccccc3o2)cc1	6.7µM	?	/	?	.	?
N/C(=N\OC(=O)c1ccc2ccccc2c1)c1ccc(Br)cc1	.	.	?	.	.	.
O=C(Oc1ccc(/C=N/O)cc1)c1ccccc1	12µM	.	.	.	.	?
O=C(O)c1ccccc1SCc1nc2ccccn2c1Br	?	.	.	.	.	.
CC(=O)N1CCC[C@@]2(CCN(C(=O)Nc3cccc(C#N)c3)C2)C1	/	/	.	/	/	/
COC(=O)C(Cc1c[nH]c2ccccc12)NC(=O)c1cncc(Br)c1 (configuration not stated)	.	.	/	.	.	.
COc1ccc(C(=O)NCCn2ccc3ccccc32)cc1	10.7µM	?	12.6µM	?	.	1.41µM
CCCCCCC(=O)N1CCC(c2nc3c(nnn3Cc3ccccc3Cl)c(=O)[nH]2)CC1	.	.	.	.	.	.
Cc1ccc(-c2csc(NC(=O)CN3CCOCC3)n2)cc1	.	.	/	.	.	.
c1ccc(CNc2ncnc3c2ncn3C2CCCCO2)cc1 (configuration not stated)	26.9µM	?	?	?	?	?
Cc1cc(NC(=O)c2ccccc2)ccc1NC(=O)c1ccccc1Cl	?	.	/	.	/	.
Nn1nnc2ccccc21	.	.	.	.	.	.
N#Cc1ccccc1OCC(=O)OCC(=O)c1ccc[nH]1	.	.	/	.	.	.
CC(C)(C)NC(=O)c1cccc(NC(=O)CSc2ccccc2)c1	15.1µM	.	.	.	.	.
Cc1ccc(NC(=O)COc2ccccc2[N+](=O)[O-])nc1	2.1µM	3.2µM	2.8µM	.	.	0.79µM
COc1ccc(NC(=O)Nc2nccs2)cc1	6.7µM	.	14µM	?	?	.
O=C(NCCc1c[nH]c2ccccc12)c1ccc(F)cc1F	12µM	?	/	?	?	?
O=C(O)COc1ccc(/C=C/c2ccc3cccc([N+](=O)[O-])c3n2)cc1	2.7µM	.	.	.	.	.
COc1ccc2nc(NC(C)=O)sc2c1	12µM	2.24µM	14.1µM	?	?	2.51µM
O=[N+]([O-])/C=C\c1cc2ccccc2[nH]1	/	/	.[9.22 µM]	/	/	/
Cc1cccc(NCc2nc3ccccc3n2Cc2ccccc2)c1	24µM	.	.	.	.	.
CC(C)Sc1ncc(Cl)c(C(=O)Nc2ccc(S(=O)(=O)N3CCCCC3C)cc2)n1 (configuration not stated)	.	/	.	/	/	/
Cc1nnc(-c2ccccc2)o1	.	.	/	.	.	.
C/C(=N/NC(=O)c1cccs1)c1cccs1	11µM	?	/	?	.	2.5µM
SMILES	FLuc counter	NPC1 prom act	SMN2 splice up	ELG1 genotoxic	p53 reactivation	Rab9 prom act
Nc1nncn1C(=O)CCCOc1ccc(Cl)cc1Cl	9.53µM	.	.	.	.	.
Cc1cc(C)nc(N/N=C/c2ccccc2Cl)n1	?	.	/	.	.	?
COc1cc(Cl)ccc1OCc1cc(C(=O)NCC(C)(C)N2CCOCC2)no1	15µM	.	/	.	?	.
COc1cccc(CC(=O)Nc2nc(-c3cccnc3)cs2)c1	.	.	.	.	.	.
CCOC(=O)c1cccc(C(=O)Nc2nc3ccc(OC)cc3s2)n1	0.477µM	2.24µM	11.2µM	.	.	1.58µM
CCOc1cc(-c2ccc(OC(=O)c3ccc(C)cc3)c(OC)c2)cc(=O)c2c(C)oc(C)c12	.	/	/	/	/	/
NC(=S)N=Nc1ccc(NN=C(N)N)cc1	21µM	.	/	.	.	.
Cc1ccc(C(=O)Nc2nnc(NC(=S)Nc3ccccc3)s2)cc1	19µM	.	/	.	.	.
CC(C)(C)c1ccc(-c2nc(O)c(CC(=O)O)s2)cc1	1.9µM	.	/	.	.	.
